Data reported in the OligoGym collection.

Target: STARD3
Test: pooled miR-30 sensor sort-seq; sequence = guide strand
Conditions: shRNA
Further: reference of the scale not given here.

Row | Sequence | sensor-assay potency score (higher = more potent)
1 | TTAAGAATCCAGACAAAGGTGC | -0.169
2 | TTTTCTTCCCAGCAACTTCTTC | -1.04
3 | TTATTCTTCTCAAACTTCCAGT | -0.167
4 | TAGGACTTTGAAGTCAAGGAAC | -1.37

Target: STAT5B
Test: as above
Conditions: shRNA

Row | Sequence | sensor-assay potency score (higher = more potent)
5 | TTGTTCAAGATCTCGCCACTGT | 0.132
6 | TTGGCTTCTCGGACCAACCTCT | -0.339
7 | TTCTGAGTCACTGAATCTCAGG | -1.25
8 | TTGACTTGAAAAACCAGCTCAT | 0.235
9 | TATACTTCATCTTTTGGCCGAT | -0.0426
10 | TTAACACTTCCATCACACCGTC | -0.414
11 | TTAGCAGTAGCAGACTCGCAGG | -0.797
12 | TTCTCAATGATGAACGTGCTGG | -0.64
13 | TTTAACACTTCCATCACACCGT | 0.122
14 | TAACTCATTCTCTGTGTCCTGC | 0.72
15 | TAACACTTCCATCACACCGTCA | -0.288
16 | TTTAGCAGTAGCAGACTCGCAG | 0.175

Target: STK11
Test: as above
Conditions: shRNA

Row | Sequence | sensor-assay potency score (higher = more potent)
17 | TTTCTGCTTCTCTTCGTTGTAT | 0.0401
18 | TACATTTTCTGCTTCTCTTCGT | 0.646
19 | TCGCAACTTCTTCTTCTTGAGG | -1.45
20 | TTCGTTGTATAACACATCCACC | -1.02
21 | TATAACACATCCACCAGCTGGA | 0.528
22 | TAACACATCCACCAGCTGGATG | -1.1
23 | TTCTTCTTGAGGATCTTGACGG | -0.484
24 | TCAGCTGACAGAAGTACCCGTG | 0.17
25 | TTTTTGTGCCGTAACCTCCTCA | 0.218
26 | TCTTCTTGAGGATCTTGACGGC | -0.46
27 | TTCGCAACTTCTTCTTCTTGAG | -0.46
28 | ATCAGCTGACAGAAGTACCCGT | -0.0103

Target: STK24
Test: as above
Conditions: shRNA

Row | Sequence | sensor-assay potency score (higher = more potent)
29 | TTCTAATAGATCTAGTGCGGAG | -0.878
30 | TTTCATCTTATTTCTGTCCAAG | -0.728
31 | TAATATAGTAGCGATCTGGGTT | 0.44
32 | TCTCGGATTGTGAAGATCCAGT | -1.01
33 | TTTCCTTCCAACGTCGGTGGGT | 0.554
34 | TTTCTCTTAATATAGTAGCGAT | -0.861
35 | TTGTGCTTCAATAACTCCTTAG | -0.488
36 | TAATTGTAGATAAACACTGAGA | -0.826
37 | TATACAAATCTGTACACCCATC | -1.31
38 | TACATATGGACTGTCACACTGA | 0.632
39 | TGGACTGTCACACTGACTCAGC | -1.39
